From PubChem BioAssay (Tox21)
Records with an inconclusive call do not appear. Calls of active or inactive are those of the source. Unless noted, calls come from the whole dose curve; as a rule, active = well fitted curve in the direction sought with a large enough effect in the repeat runs; inconclusive = weak or mixed curves; inactive = no such curve, though single readings can be large; an effect the other way counts as inactive or inconclusive.

Tests used:
[1] = qHTS assay to identify small molecule agonists of the vitamin D receptor (VDR) signaling pathway - cell viability counter screen (AID 743224); note: series mostly up to about 63 µM; % is set by controls: 0 for no effect and ±100 for the full control effect; nearly all actives have a fitted effect of over 50% in size
In short: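 Cytotoxicity counter screen: VDR-bla cells, 16 h compound exposure at 37C, 5% CO2; CellTiter-Glo luminescence, 30 min RT, same wells as bla read.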

[2] = qHTS assay to identify small molecule antagonists of the vitamin D receptor (VDR) signaling pathway - cell viability counter screen (AID 743225); note: % is set by controls: 0 for no effect and ±100 for the full control effect; nearly all actives have a fitted effect of over 50% in size
In short: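 Luminescent cell viability (CellTiter-Glo) in VDR-bla HEK 293T cells after 16 h compound exposure at 37C in the presence of 3 nM final 1-alpha,25-dihydroxy vitamin D3.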

[3] = qHTS assay to identify small molecule agonists of the NFkB signaling pathway (AID 1159509; active = well fitted curve in the direction sought with a large enough effect in the signal ratio in the repeat runs, not every such curve was filed as active; the % refers to the signal ratio; note: series mostly up to about 61 µM; % is set by controls: 0 for no effect and ±100 for the full control effect)
In short: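 Readout: FRET fluorescence, 405 nm excitation, 460/530 nm emission; beta-lactamase expression disrupts FRET. Cells: ME-180 stably carrying NF-kB-driven bla reporter. Compound exposure 5 hr, 37 C, 5% CO2.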

[4] = qHTS assay to identify small molecule agonists of the NFkB signaling pathway - cell viability counter screen (AID 1159515; calls by dose curve; note: series mostly up to about 61 µM; % is set by controls: 0 for no effect and ±100 for the full control effect; nearly all actives have a fitted effect of over 55% in size)
In short: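 ME-180 NFkB-bla cells, 2,000/well; overnight attach; compound 5 hr, 37 C/5% CO2; LiveBLAzer substrate 1.5 hr RT; then CellTiter-Glo in same wells, 30 min RT, luminescence read.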

[5] = qHTS assay to identify small molecule agonists of the endoplasmic reticulum stress response signaling pathway (AID 1159516; active = well fitted activation curve with a large enough effect in the signal ratio in the repeat runs, not every such curve was filed as active; the % refers to the signal ratio; note: % is set by controls: 0 for no effect and ±100 for the full control effect)
In short: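 HeLa ESRE-bla reporter line; cpd 5 h, 37 C/5% CO2; LiveBLAzer B/G FRET substrate 2 h RT; ex 405, em 460/530 nm.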

[6] = qHTS assay to identify small molecule agonists of the endoplasmic reticulum stress response signaling pathway - cell viability counter screen (AID 1159517; calls by dose curve;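 note: HeLa cells carrying an ER stress response element beta-lactamase reporter; series mostly up to about 61 µM; % is set by controls: 0 for no effect and ±100 for the full control effect; nearly all actives have a fitted effect of over 50% in size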)
In short: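 After overnight attachment, ESRE-bla HeLa cells were treated with Tox21 library compounds for 5 hr. CellTiter-Glo luminescence, read 30 min post-addition at room temperature, reported viability.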

[7] = qHTS assay to identify small molecule antagonists of the retinoid-related orphan receptor gamma (ROR-gamma) signaling pathway - cell viability counter screen (AID 1159520); note: % is set by controls: 0 for no effect and ±100 for the full control effect; nearly all actives have a fitted effect of over 50% in size
In short: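 Cytotoxicity was read from cellular ATP (CellTiter-Glo luminescence) after 16 hr at 37 C with 1 uM doxycycline induction. The inducer was added 2 hr after compound transfer to Tet-on ROR gamma CHO cells.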

[8] = biological target: Nuclear receptor ROR-gamma (Homo sapiens) (UniProt P51449); test: qHTS assay to identify small molecule antagonists of the retinoid-related orphan receptor gamma (ROR-gamma) signaling pathway (AID 1159521)
In short: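 CHO cells expressing RORγ under a TET-on promoter, luciferase under RORE control. Dox 1 uM final, 16 h; compounds added 2 h prior. Luminescence decrease measured.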

[9] = qHTS assay to identify small molecule agonists of the AP-1 signaling pathway - cell viability counter screen (AID 1159525; calls by dose curve; note: nearly all actives have a fitted effect of over 55% in size)
In short: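 Intracellular ATP by Cell Titer Glo luminescence (30 min, RT) in the same ME-180 AP-1-bla wells after the 5 h compound exposure at 37 °C. Normalised to tetra n-octyl ammonium bromide and DMSO controls.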

[10] = qHTS assay to identify small molecule agonists of the AP-1 signaling pathway (AID 1159526; calls by dose curve; note: % is set by controls: 0 for no effect and ±100 for the full control effect)

C=C[Si](OC)(OC)OC
inactive: outcome [1] | outcome [2] | outcome [3] | outcome [4] | outcome [5] | outcome [6] | Potency [7] | Potency [8] | outcome [9] | Potency [10]

CCCCCCC(CCCCCCCCCCC(=O)OCC(COC(C)=O)OC(C)=O)OC(C)=O (stereo not drawn)
inactive: outcome [1] | outcome [2] | outcome [3] | outcome [4] | outcome [5] | outcome [6] | Potency [7] | Potency [8] | outcome [9] | Potency [10]

CC1(C)OC(=O)Nc2ccc(Br)cc21
inactive: outcome [1] | outcome [2] | outcome [3] | outcome [4] | outcome [5] | outcome [6] | Potency [7] | Potency [8] | outcome [9] | Potency [10]

CCCCCCCCCCCl
inactive: outcome [1] | outcome [2] | outcome [3] | outcome [4] | outcome [5] | outcome [6] | Potency [7] | Potency [8] | outcome [9] | Potency [10]

CCO[Si](C)(OCC)OCC
inactive: outcome [1] | outcome [2] | outcome [3] | outcome [4] | outcome [5] | outcome [6] | Potency [7] | Potency [8] | outcome [9] | Potency [10]

NC(=O)c1ncn([C@@H]2O[C@H](CO)[C@@H](O)[C@H]2O)c1N
inactive: outcome [1] | outcome [2] | outcome [3] | outcome [4] | outcome [5] | outcome [6] | Potency [7] | Potency [8] | outcome [9] | Potency [10]

CC(C)(C)OC(=O)N1C[C@@H](F)C[C@H]1C(=O)O
inactive: outcome [1] | outcome [2] | outcome [3] | outcome [4] | outcome [5] | outcome [6] | Potency [7] | Potency [8] | outcome [9] | Potency [10]

CN(C)N=Nc1ccccc1
inactive: outcome [1] | outcome [2] | outcome [3] | outcome [4] | outcome [5] | outcome [6] | Potency [7] | Potency [8] | outcome [9] | Potency [10]

NC(=O)c1ncn([C@@H]2O[C@H](CO)[C@@H](O)[C@H]2O)c1O
inactive: outcome [1] | outcome [2] | outcome [3] | outcome [4] | outcome [5] | outcome [6] | Potency [7] | Potency [8] | outcome [9] | Potency [10]

NCC[C@H](O)C(=O)N[C@@H]1C[C@H](N)[C@@H](O[C@H]2O[C@H](CN)[C@@H](O)[C@H](O)[C@H]2O)[C@H](O)[C@H]1O[C@H]1O[C@H](CO)[C@@H](O)[C@H](N)[C@H]1O
inactive: activity change, negative = cytotoxicity [1] 7.01% [at 0.55 µM] | viability change, negative = cytotoxic [2] 0.0036% [at 0.628 µM] | activation [3] 0.167% [at 0.628 µM] | activity, negative = cytotoxic [4] 8.7% [at 0.628 µM] | activation [5] -0.818% [at 0.628 µM] | activity change, negative = cytotoxicity [6] 6.85% [at 0.628 µM] | activity, negative = cytotoxicity [7] 3.36% [at 0.349 µM] | activity change, negative = inhibition [8] 19% [at 0.35 µM] | viability change, negative = cytotoxic [9] 8.93% [at 0.29 µM] | activation [10] 12.3% [at 0.29 µM]

CC(C)[C@H](N)C(=O)OCCOCn1cnc2c(=O)[nH]c(N)nc21
inactive: outcome [1] | outcome [2] | outcome [3] | outcome [4] | outcome [5] | outcome [6] | Potency [7] | Potency [8] | outcome [9] | Potency [10]

C1=C\CC/C=C\CC/C=C\CC/1
inactive: outcome [1] | outcome [2] | outcome [3] | outcome [4] | outcome [5] | outcome [6] | Potency [7] | Potency [8] | outcome [9] | Potency [10]

OCC(CO)(CO)COCC(CO)(CO)CO
inactive: outcome [1] | outcome [2] | outcome [3] | outcome [4] | outcome [5] | outcome [6] | Potency [7] | Potency [8] | outcome [9] | Potency [10]

CCC(=O)c1cccc(Cl)c1
inactive: outcome [1] | outcome [2] | outcome [3] | outcome [4] | outcome [5] | outcome [6] | Potency [7] | Potency [8] | outcome [9] | Potency [10]

N#CCN(CC#N)CCN(CC#N)CC#N
inactive: outcome [1] | outcome [2] | outcome [3] | outcome [4] | outcome [5] | outcome [6] | Potency [7] | Potency [8] | outcome [9] | Potency [10]

[O-][N+](=Nc1ccccc1)c1ccccc1
inactive: outcome [1] | outcome [2] | outcome [3] | outcome [4] | outcome [5] | outcome [6] | Potency [7] | Potency [8] | outcome [9] | Potency [10]

Oc1ccc2c(c1)OC[C@@H](N1CCC(O)(c3ccc(F)cc3)CC1)[C@H]2O
inactive: outcome [1] | outcome [2] | outcome [3] | outcome [4] | outcome [5] | outcome [6] | Potency [7] | Potency [8] | outcome [9] | Potency [10]

CCCCCCOC(=O)c1ccccc1O
inactive: outcome [1] | outcome [2] | outcome [3] | outcome [4] | outcome [5] | outcome [6] | Potency [7] | Potency [8] | Potency [10]

COc1cc(O)cc(O)c1
inactive: outcome [1] | outcome [3] | outcome [4] | outcome [5] | outcome [6] | Potency [7] | Potency [8] | Potency [10]

COc1ccc(COC=O)cc1
inactive: outcome [1] | outcome [2] | outcome [3] | outcome [4] | outcome [5] | outcome [6] | Potency [7] | Potency [8] | Potency [10]

CO[Si](OC)(OC)OC
inactive: outcome [1] | outcome [2] | outcome [3] | outcome [4] | outcome [5] | outcome [6] | Potency [7] | Potency [8] | outcome [9] | Potency [10]

CCC(=O)Nc1cccc(N)c1
inactive: outcome [1] | outcome [2] | outcome [3] | outcome [4] | outcome [5] | outcome [6] | Potency [7] | Potency [8] | Potency [10]

C=CC(=O)N1CCOCC1
inactive: outcome [1] | outcome [2] | outcome [3] | outcome [4] | outcome [5] | outcome [6] | Potency [7] | Potency [8] | Potency [10]

CC(C)=CCC/C(C)=C/C(=O)O
inactive: outcome [1] | outcome [2] | outcome [3] | outcome [4] | outcome [5] | outcome [6] | Potency [7] | Potency [8] | Potency [10]
